Measurements published in PubChem BioAssay (NCI).
About 83,000 compounds went through this panel and 20% of them were active in at least one assay; those are over-represented in the sample as a whole.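 Treatment: one concentration, 48 hours, 96-well format. Scoring: percent growth, with anything below 10 considered active.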 Values without a mark were called inactive. Calls of active or inactive are those of the source.

Key:
Experiment in all cases: NCI-60 one-dose screen, 48 h (100 = growth as untreated, 0 = no growth, -100 = all killed)
SR leukemia = settings: 10 µM
RPMI-8226 leukemia = settings: 10 µM
OVCAR-5 ovarian = settings: 10 µM
OVCAR-4 ovarian = settings: 10 µM
SK-OV-3 ovarian = settings: 10 µM
OVCAR-3 ovarian = settings: 10 µM
HS 578T breast = settings: 10 µM
NCI/ADR-RES ovarian = settings: 10 µM
T-47D breast = settings: 10 µM
BT-549 breast = settings: 10 µM
MDA-MB-435 melanoma = settings: 10 µM
SW-620 colon = settings: 10 µM
MCF7 breast = settings: 10 µM unless noted
HCT-116 colon = settings: 10 µM
HCC-2998 colon = settings: 10 µM
KM12 colon = settings: 10 µM
OVCAR-8 ovarian = settings: 10 µM
IGROV1 ovarian = settings: 10 µM

SMILES	growth (SR leukemia)	growth (RPMI-8226 leukemia)	growth (OVCAR-5 ovarian)	growth (OVCAR-4 ovarian) [%]	growth (SK-OV-3 ovarian) [%]	growth (OVCAR-3 ovarian)	growth (HS 578T breast)	growth (NCI/ADR-RES ovarian)	growth (T-47D breast) [%]	growth (BT-549 breast)	growth (MDA-MB-435 melanoma)	growth (SW-620 colon) [%]	growth (MCF7 breast) [%]	growth (HCT-116 colon)	growth (HCC-2998 colon)	growth (KM12 colon) [%]	growth (OVCAR-8 ovarian) [%]	growth (IGROV1 ovarian) [%]
C=CCCCCCCCCCOC(C)=O	91.4%	101%	103%	103	104	103%	99.7%	107%	97.9	132%	110%	105	96.2	110%	98.4%	103		
C=CCNC(=O)c1ccc(OC)cc1	110%		103%	134	116	121%	221%	101%	103	106%	109%	126	95.2	105%	93.3%	122	107	96.2
Nc1nc(OCc2ccccc2)c2[nH]cnc2n1	84.9%	115%	77.8%	65.9	109	109%	93.6%	108%	101	94.4%	99.3%	102	95.9	95.4%	104%	112		93.4
O=c1[nH][nH]c(=O)c2cc([N+](=O)[O-])ccc12	94.9%	106%	110%	99.2	101	127%	100%	105%	96.1		109%	101	99.8	101%	99.6%	106		103
COc1cc2c(cc1O)CC[C@@H]1C2CC[C@@]2(C)C1CC[C@@H]2O (some centres undefined)	15.1%	0% (active)	-41.5% (active)	65.2	24.1	4.72% (active)		-70.7% (active)	31.1	23.4%	-46.9% (active)	12.1	16.4	7.39% (active)		33.5		25.3
O=C1c2ccccc2C(=O)c2c1ccc(C(=O)O)c2[N+](=O)[O-]	76.1%		102%	96	108	115%	82.5%	103%	105	95.5%	118%	102	89.9	104%	106%	101	100	105
COC(=O)/C=C1\Sc2cc(F)ccc2NC1=O	95.5%	92%	83.2%	102	111	115%	121%	101%	84.5	127%	100%	127	83.7	90.1%	126%	107		102
CCc1nc(N)nc(N)c1-c1ccc(Cl)cc1	57.3%	102%		78.4	84	116%	103%	56.4%	100	67.7%	35%	27.2	67.8	25.4%	75.9%	82.5	47.7	
COc1cc(-c2ccc(NC(=O)NC3CC3)c(OC)c2)ccc1NC(=O)NC1CC1	1.38% (active)		101%	80.4	75.5	97.3%	81.5%	90.3%	82.8	89.5%	99.4%	66.8	72.4	36.9%	68.2%	71.8	57.9	83.8
S=C(Nc1ccccc1)N1CCCCC1	105%		90.1%	111	107	110%	102%	107%	89.3	112%	110%	106	93.2	92.3%	101%	105	99.4	100
CSC[C@H](NC(=O)COc1cccc2cnccc12)C(=O)NC(Cc1ccccc1)C(O)C(=O)N1CSC[C@H]1C(=O)NC(C)(C)C (some centres undefined)	84.5%	102%	91.7%		115	101%	86.8%	106%	111	105%	103%		114	121%	108%	116		
CC(=O)Oc1ccc(Br)cc1C(=O)O	99.1%	99.5%		104	98.2	111%			97.6	97.7%	104%		94.3	95.4%	100%	115	104	98.4
C/C=C/CC(C)C(O)C1C(=O)NC(CC)C(=O)N(C)CC(=O)N(C)C(CC(C)C)C(=O)NC(C(C)C)C(=O)N(C)C(CC(C)C)C(=O)NC(C)C(=O)NC(C)C(=O)N(C)C(CC(C)C)C(=O)N(C)C(CC(C)C)C(=O)N(C)C(C(C)C)C(=O)N1C (centres undefined)	-0.0306% (active)		32%	29.9	40.4	17.4%	45.8%	31.9%	23.2	-14.4% (active)	-6.76% (active)	31.3	18.7	8.61% (active)	1.86% (active)	17.7	38.1	43.9
CC1Cc2ccccc2O1 (centres undefined)	100%		110%	119	112	118%	111%	110%	104	134%	124%	111	99.6	112%	86.4%	107	112	111
CC(C)OC(=O)c1cc(NC(=S)OC(C)C)ccc1Cl	70.2%	83.3%	67.2%	99.1	95.1	93.9%	-29% (active)	25.8%	58.3	180%	97%	91.4	95.1	72.2%	160%	59.5		89.9
O=[N+]([O-])c1ccc(O)c(S(=O)(=O)O)c1	98%		93.2%	108	110	109%	103%	109%	96.5	128%	109%	104	102	101%	112%	111	94.4	130
O=C(O)CCC(NC(=O)OCc1ccccc1)C(=O)O (centres undefined)	97.5%	107%	105%	106	82.4	103%	107%	107%	98.5	119%	104%	101	93	111%	99.7%	105		
COc1cc2c3c(n(C)c(=O)c2cc1OC)-c1cc2c(cc1C3=O)OCO2	17.6%	48.2%	78.4%	55.8	74.6	104%	102%	77.5%	28.2	68.6%	72.3%	58.8	26.8	51.5%	64.5%	83.9		11.3
